Results as given in the supplement of paper PMC10849652.
The full data set covers some 7,900 targets. This sample favours those with a hit. About 0.6% of all pairs of compound and target were hits. Unmarked numbers belong to inactive results.

Columns and labels:
Assay in all cases: log2 fold change, soluble protein after heating vs DMSO (PISA); higher = thermal stabilisation; K562 cells, 10 uM, 30 min; active = over 0.2 and 3.5 SD of the protein, either way, in both replicates (recomputed)
[1] = compound: CN1CCN(CCOc2cc(OC3CCOCC3)c3c(Nc4c(Cl)ccc5c4OCO5)ncnc3c2)CC1 [saracatinib]
Method in brief: (§1)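 Quantification of soluble protein used TMTpro 16plex LC-MS/MS, with channel sums equalised. Samples were the supernatant after 21,000xg for 90 min of pooled aliquots from K562 cells (2×10^6 cells/mL) treated with 10 μM compound for 30 min, heated for 3 min over 48°C-58°C, and extracted in PBS with 0.5% NP-40 at 4°C. Values, from duplicates, describe thermal stability against control samples on a log2 fold-change scale.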

[2] = compound: CN1CCN(c2nc(C3=C(c4c[nH]c5ccccc45)C(=O)NC3=O)c3ccccc3n2)CC1 [sotrastaurin]
Method in brief: as §1

[3] = compound: CN1CC[C@H](c2c(O)cc(O)c3c(=O)cc(-c4ccccc4Cl)oc23)[C@H](O)C1 [alvocidib]
Method in brief: as §1

[4] = compound: CN1CCc2c(c3ccccc3n2Cc2ccc(C(=O)NO)cc2)C1 [Tubastatin A]
Method in brief: as §1

[5] = compound: CNC(=O)C1=CC=CC=C1NC2=NC(=NC=C2Cl)NC3=C(C=C(C=C3)N4CCOCC4)OC
Method in brief: as §1

[6] = compound: CNC(=O)c1ccc(Nc2ncc(C(F)(F)F)c(NCc3nccnc3N(C)S(C)(=O)=O)n2)cc1 [defactinib]
Method in brief: as §1

[7] = compound: CNCc1ccc(-c2[nH]c3cc(F)cc4c3c2CCNC4=O)cc1 [rucaparib]
Method in brief: as §1

[8] = compound: CNc1nc(-c2ccc3c(N)n[nH]c3c2)cc(N2C[C@@H](C(=O)NC3CCCCC3)CC[C@H]2C)n1
Method in brief: as §1

[9] = compound: COC(=O)N[C@@H](C)CNc1nccc(-c2cn(C(C)C)nc2-c2cc(Cl)cc(NS(C)(=O)=O)c2F)n1 [encorafenib]
Method in brief: as §1

[10] = compound: COC(=O)[C@H](CCSC)NC(=O)C1=C(C=C(C=C1)NC[C@H](CS)N)C2=CC=CC=C2
Method in brief: as §1

[11] = compound: COC1=CC=C(C=C1)CN2C=CC3=C2C=C(C=C3)C(=O)NO
Method in brief: as §1

[12] = compound: CON(C)C(=O)N1N=C(c2cc(F)ccc2F)S[C@@]1(CCCN)c1ccccc1 [filanesib]
Method in brief: as §1

[13] = compound: CO[C@H]1C[C@@H]2CC[C@@H](C)[C@@](O)(O2)C(=O)C(=O)N2CCCC[C@H]2C(=O)O[C@H]([C@H](C)C[C@@H]2CC[C@H](n3cnnn3)[C@H](OC)C2)CC(=O)[C@H](C)/C=C(\C)[C@@H](O)[C@@H](OC)C(=O)[C@H](C)C[C@H](C)/C=C/C=C/C=C/1C [zotarolimus]
Method in brief: as §1

[14] = compound: COc1cc(C(=O)O)ccc1NC(=O)[C@@H]1N[C@@H](CC(C)(C)C)[C@](C#N)(c2ccc(Cl)cc2F)[C@H]1c1cccc(Cl)c1F [idasanutlin]
Method in brief: as §1

[15] = compound: COc1cc(Nc2ncc3c(n2)-c2ccc(Cl)cc2C(c2c(F)cccc2OC)=NC3)ccc1C(=O)O [alisertib]
Method in brief: as §1

[16] = compound: COc1cc2nc(-c3cc(F)ccc3O)nc(N[C@@H]3CNC[C@H]3C(C)(C)O)c2cc1OC
Method in brief: as §1

[17] = compound: COc1cc2ncnc(Nc3ccc(F)c(Cl)c3)c2cc1OCCCN1CCOCC1 [gefitinib]
Method in brief: as §1

[18] = compound: COc1cccc2cc(-c3nc([C@H]4CC[C@H](C(=O)O)CC4)n4ncnc(N)c34)[nH]c12
Method in brief: as §1

[19] = compound: CS(=O)(=O)CCNCc1ccc(-c2ccc3ncnc(Nc4ccc(OCc5cccc(F)c5)c(Cl)c4)c3c2)o1 [lapatinib]
Method in brief: as §1

[20] = compound: CS(=O)(=O)N1CCN(Cc2cc3nc(-c4cccc5[nH]ncc45)nc(N4CCOCC4)c3s2)CC1 [pictilisib]
Method in brief: as §1

Chain of UniProt Q9BW92 (Q9BW92 whole entry, looked up): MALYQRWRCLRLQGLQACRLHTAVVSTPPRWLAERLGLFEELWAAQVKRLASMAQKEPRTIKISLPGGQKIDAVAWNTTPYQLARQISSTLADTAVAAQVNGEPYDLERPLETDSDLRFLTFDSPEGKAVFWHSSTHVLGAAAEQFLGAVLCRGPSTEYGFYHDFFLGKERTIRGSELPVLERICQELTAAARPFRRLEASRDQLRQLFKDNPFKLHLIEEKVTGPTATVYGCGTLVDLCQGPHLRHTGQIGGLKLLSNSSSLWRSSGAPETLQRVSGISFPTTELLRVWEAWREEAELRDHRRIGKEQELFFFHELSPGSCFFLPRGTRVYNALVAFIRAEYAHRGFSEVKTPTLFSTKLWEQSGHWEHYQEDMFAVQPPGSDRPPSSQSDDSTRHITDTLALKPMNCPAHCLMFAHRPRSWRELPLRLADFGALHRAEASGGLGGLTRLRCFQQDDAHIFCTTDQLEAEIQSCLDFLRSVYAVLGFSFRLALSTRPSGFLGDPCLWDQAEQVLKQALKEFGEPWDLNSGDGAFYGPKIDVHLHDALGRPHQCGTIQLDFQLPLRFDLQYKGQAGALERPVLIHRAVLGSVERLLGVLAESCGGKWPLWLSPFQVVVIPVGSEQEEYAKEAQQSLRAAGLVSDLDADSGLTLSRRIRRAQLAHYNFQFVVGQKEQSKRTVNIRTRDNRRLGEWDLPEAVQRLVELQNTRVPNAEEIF
Chain of UniProt Q9NZD8 (Q9NZD8 whole entry, looked up): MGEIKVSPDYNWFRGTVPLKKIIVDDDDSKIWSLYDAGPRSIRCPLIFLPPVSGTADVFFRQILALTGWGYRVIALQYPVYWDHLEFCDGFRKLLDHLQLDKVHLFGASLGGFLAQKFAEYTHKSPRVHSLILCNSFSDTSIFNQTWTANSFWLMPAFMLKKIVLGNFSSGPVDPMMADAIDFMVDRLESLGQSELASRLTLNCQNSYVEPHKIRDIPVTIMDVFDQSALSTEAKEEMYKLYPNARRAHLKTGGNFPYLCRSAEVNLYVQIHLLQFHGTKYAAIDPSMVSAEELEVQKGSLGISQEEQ
Chain of UniProt Q13428 (Q13428 whole entry, looked up): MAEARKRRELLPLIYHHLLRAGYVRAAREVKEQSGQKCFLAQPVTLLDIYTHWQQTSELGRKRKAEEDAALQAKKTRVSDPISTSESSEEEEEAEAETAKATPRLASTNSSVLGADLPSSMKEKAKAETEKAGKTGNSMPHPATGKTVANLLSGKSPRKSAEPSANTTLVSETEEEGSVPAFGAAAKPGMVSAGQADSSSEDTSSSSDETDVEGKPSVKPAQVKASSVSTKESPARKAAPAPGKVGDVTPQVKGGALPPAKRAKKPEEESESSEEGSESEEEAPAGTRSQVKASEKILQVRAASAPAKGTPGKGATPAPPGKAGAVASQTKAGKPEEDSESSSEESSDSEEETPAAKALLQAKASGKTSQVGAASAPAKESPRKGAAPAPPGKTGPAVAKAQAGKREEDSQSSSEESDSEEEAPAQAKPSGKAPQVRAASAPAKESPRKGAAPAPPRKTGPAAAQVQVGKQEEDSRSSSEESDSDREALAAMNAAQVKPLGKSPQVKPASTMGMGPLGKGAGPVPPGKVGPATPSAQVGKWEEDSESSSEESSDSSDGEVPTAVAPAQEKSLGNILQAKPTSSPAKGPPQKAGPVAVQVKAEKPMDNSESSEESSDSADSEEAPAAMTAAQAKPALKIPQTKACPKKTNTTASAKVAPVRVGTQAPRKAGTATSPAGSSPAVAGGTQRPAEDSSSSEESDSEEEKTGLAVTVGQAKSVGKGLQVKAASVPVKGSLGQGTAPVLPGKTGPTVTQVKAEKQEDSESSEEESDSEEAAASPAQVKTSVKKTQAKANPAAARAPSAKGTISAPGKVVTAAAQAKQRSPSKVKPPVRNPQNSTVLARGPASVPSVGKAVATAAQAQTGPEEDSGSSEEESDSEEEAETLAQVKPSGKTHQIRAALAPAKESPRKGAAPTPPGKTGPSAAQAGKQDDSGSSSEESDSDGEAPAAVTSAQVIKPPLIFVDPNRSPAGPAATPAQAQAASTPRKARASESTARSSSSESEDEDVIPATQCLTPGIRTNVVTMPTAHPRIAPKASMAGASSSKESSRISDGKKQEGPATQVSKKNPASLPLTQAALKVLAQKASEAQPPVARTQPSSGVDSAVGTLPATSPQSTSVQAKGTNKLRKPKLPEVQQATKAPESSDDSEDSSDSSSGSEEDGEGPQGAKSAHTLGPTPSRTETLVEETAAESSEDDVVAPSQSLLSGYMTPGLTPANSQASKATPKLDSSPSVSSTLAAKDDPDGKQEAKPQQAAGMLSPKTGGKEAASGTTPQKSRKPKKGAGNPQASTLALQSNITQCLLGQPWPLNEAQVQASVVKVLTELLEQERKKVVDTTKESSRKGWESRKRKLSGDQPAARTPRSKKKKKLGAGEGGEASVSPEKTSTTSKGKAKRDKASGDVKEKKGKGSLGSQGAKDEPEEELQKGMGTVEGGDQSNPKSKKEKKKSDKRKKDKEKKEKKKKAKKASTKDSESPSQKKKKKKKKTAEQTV
Chain of UniProt Q05519 (Q05519 whole entry, looked up): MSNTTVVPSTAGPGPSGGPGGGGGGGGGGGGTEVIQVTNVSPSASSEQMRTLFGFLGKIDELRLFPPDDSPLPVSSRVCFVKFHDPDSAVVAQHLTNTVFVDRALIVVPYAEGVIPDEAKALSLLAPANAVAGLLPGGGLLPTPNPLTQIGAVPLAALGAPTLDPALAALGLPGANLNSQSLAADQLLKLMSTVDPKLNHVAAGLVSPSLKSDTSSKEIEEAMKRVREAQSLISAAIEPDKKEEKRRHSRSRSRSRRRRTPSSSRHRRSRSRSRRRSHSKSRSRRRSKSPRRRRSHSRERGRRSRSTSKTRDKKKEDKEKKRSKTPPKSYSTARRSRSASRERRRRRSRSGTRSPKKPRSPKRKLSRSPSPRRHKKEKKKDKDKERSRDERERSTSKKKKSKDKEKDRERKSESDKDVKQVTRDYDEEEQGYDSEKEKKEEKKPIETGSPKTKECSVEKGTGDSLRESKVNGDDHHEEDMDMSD
Chain of UniProt Q16594 (Q16594 whole entry, looked up): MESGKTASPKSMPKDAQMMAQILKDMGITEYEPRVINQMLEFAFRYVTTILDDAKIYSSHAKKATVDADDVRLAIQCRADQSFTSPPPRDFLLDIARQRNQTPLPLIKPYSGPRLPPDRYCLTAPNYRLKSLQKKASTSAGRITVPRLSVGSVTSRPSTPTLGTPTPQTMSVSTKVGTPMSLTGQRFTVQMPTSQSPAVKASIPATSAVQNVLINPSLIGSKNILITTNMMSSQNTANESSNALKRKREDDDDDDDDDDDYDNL
Chain of UniProt P02786 (P02786 whole entry, looked up): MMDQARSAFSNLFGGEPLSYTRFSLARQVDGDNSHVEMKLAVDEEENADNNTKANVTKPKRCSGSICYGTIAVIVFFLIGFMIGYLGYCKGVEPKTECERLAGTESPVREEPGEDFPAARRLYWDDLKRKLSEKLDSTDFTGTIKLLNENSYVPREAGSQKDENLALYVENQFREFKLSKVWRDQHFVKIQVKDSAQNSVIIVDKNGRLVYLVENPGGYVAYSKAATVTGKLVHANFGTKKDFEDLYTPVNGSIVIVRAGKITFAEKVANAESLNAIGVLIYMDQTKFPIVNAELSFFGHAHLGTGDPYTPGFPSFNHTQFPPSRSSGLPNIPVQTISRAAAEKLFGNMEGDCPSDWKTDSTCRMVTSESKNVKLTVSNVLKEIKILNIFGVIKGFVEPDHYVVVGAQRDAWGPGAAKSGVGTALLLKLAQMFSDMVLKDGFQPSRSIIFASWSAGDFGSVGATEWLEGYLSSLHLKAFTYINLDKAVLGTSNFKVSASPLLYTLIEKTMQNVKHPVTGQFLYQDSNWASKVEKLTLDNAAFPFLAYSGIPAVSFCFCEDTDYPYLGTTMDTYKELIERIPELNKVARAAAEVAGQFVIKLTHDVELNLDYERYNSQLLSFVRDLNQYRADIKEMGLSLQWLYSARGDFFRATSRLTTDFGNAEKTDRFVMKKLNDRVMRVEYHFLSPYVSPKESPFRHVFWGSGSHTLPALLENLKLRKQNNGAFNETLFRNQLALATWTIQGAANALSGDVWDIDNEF
Chain of UniProt Q9Y6I9 (Q9Y6I9 whole entry, looked up): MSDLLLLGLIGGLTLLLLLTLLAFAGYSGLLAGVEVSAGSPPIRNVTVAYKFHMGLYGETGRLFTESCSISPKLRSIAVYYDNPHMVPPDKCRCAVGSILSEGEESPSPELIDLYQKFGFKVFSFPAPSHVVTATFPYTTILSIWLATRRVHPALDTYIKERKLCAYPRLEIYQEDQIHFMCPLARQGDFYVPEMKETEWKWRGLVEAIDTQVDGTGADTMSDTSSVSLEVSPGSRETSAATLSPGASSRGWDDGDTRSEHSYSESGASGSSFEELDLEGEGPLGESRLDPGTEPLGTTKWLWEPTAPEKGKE
Chain of UniProt Q15796 (Q15796 whole entry, looked up): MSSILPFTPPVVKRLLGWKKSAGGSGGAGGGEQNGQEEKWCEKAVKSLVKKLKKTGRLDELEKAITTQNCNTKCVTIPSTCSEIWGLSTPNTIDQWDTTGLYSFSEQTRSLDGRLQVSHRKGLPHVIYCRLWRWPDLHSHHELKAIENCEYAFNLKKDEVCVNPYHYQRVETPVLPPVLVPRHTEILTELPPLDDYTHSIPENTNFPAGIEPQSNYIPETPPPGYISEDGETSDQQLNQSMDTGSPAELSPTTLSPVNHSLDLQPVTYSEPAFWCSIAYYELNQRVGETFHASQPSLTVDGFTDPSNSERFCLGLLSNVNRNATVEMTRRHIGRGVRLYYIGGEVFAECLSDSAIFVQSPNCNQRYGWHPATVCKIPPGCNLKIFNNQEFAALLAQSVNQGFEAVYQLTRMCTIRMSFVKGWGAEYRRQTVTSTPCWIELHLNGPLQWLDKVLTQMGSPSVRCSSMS
Chain of UniProt P30626 (P30626 whole entry, looked up): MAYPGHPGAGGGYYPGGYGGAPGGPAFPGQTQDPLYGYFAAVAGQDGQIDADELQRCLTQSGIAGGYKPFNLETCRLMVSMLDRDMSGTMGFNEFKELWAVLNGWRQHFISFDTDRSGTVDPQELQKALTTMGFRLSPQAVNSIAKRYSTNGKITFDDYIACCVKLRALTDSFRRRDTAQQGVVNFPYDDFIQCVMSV

Row | Target | log2 fold change [1] | log2 fold change [2] | log2 fold change [3] | log2 fold change [4] | log2 fold change [5] | log2 fold change [6] | log2 fold change [7] | log2 fold change [8] | log2 fold change [9] | log2 fold change [10] | log2 fold change [11] | log2 fold change [12] | log2 fold change [13] | log2 fold change [14] | log2 fold change [15] | log2 fold change [16] | log2 fold change [17] | log2 fold change [18] | log2 fold change [19] | log2 fold change [20]
1 | TARS2 (UniProt Q9BW92) | -0.004 | -0.049 | -0.041 | -0.357 (active) | 0.03 | -0.033 | 0.009 | -0.098 | 0.015 | 0.039 | -0.487 (active) | -0.02 | -0.006 | -0.084 | -0.021 | 0.044 | -0.023 | 0.041 | -0.022 | 0.004
2 | TAMM41 isoform 3 (UniProt Q96BW9) | -0.009 | -0.003 | 0.027 | -0.043 | -0.037 | 0.015 | 0.036 | -0.006 | 0.01 | -0.007 | -0.027 | -0.09 | -0.009 | -0.122 | 0.019 | -0.169 | -0.025 | 0.112 | 0.021 | 0.027
3 | SPG21 (UniProt Q9NZD8) | 0.007 | -0.005 | -0.097 | 0.016 | -0.015 | -0.134 | 0.089 | 0.211 | -0.022 | 0.01 | -0.026 | 0 | 0.063 | 0.03 | -0.084 | 0.174 | 0.226 | 0.011 | 0.072 | 0.064
4 | SRSF11 (UniProt Q05519) | 0.062 | -0.059 | -0.209 | 0.015 | -0.243 | -0.174 | 0.005 | -0.089 | -0.016 | -0.045 | 0.084 | 0.093 | 0.012 | -0.021 | -0.079 | 0.017 | 0.023 | 0.018 | 0 | -0.164
5 | SLC4A2 (UniProt P04920) | 0.003 | -0.029 | -0.174 | 0.066 | -0.006 | 0.028 | 0.064 | 0.008 | 0.085 | -0.067 | -0.088 | -0.041 | 0 | -0.002 | -0.016 | 0.051 | -0.081 | -0.003 | -0.023 | 0.128
6 | SRI (UniProt P30626) | -0.034 | -0.017 | -0.062 | 0.039 | 0.034 | -0.108 | -0.012 | -0.021 | -0.03 | -0.022 | -0.015 | 0.053 | 0.133 | -0.031 | -0.035 | -0.109 | 0.01 | 0.023 | 0.008 | -0.04
7 | TCOF1 isoform 4 (UniProt Q13428) | 0.016 | -0.064 | 0.012 | 0.013 | -0.006 | -0.033 | 0.02 | -0.038 | 0.002 | 0.026 | 0.002 | 0.028 | -0.011 | 0.092 | -0.061 | -0.051 | -0.01 | -0.002 | 0.017 | 0.028
8 | SP3 (UniProt Q02447) | 0.048 | -0.122 | 0.033 | -0.205 | -0.032 | 0.042 | -0.004 | -0.05 | -0.053 | 0.04 | -0.001 | -0.008 | -0.024 | 0.052 | -0.084 | 0.037 | -0.038 | -0.04 | 0.016 | 0.041
9 | SMAD2 (UniProt Q15796) | 0.001 | -0.235 | -0.316 | 0.016 | 0.025 | -0.142 | 0.043 | 0.039 | -0.045 | -0.052 | -0.011 | 0.091 | 0.043 | 0 | 0.032 | -0.016 | 0.117 | -0.032 | 0.043 | 0.102
10 | TFRC (UniProt P02786) | 0.008 | 0.005 | 0.01 | -0.028 | 0.029 | -0.03 | -0.003 | -0.056 | 0.019 | -0.004 | 0.009 | -0.013 | -0.041 | -0.027 | -0.05 | 0.017 | 0.004 | 0.063 | -0.03 | 0.048
11 | TEX264 (UniProt Q9Y6I9) | -0.041 | -0.027 | -0.036 | -0.077 | 0.13 | 0.112 | 0.407 | 0.629 (active) | -0.039 | 0.071 | 0.07 | -0.169 | 0.059 | -0.076 | -0.042 | 0.163 | 0.164 | -0.046 | 0.421 | 0.321
12 | STXBP5 (UniProt Q5T5C0) | -0.014 | 0.019 | -0.085 | 0.01 | -0.023 | -0.011 | -0.002 | -0.032 | 0.028 | -0.003 | -0.012 | -0.039 | 0 | -0.022 | -0.084 | 0.015 | -0.006 | 0.003 | 0.023 | -0.038
13 | SRP72 (UniProt O76094) | -0.102 | -0.181 | 0.069 | 0.119 | 0.04 | -0.035 | 0.184 | 0.055 | 0.155 | -0.134 | 0.003 | 0.075 | 0.048 | -0.045 | -0.131 | 0.023 | 0.007 | -0.235 | -0.043 | 0
14 | TFB2M (UniProt Q9H5Q4) | -0.029 | -0.031 | -0.082 | -0.012 | 0.02 | -0.06 | -0.013 | -0.054 | -0.002 | -0.001 | -0.044 | -0.074 | -0.001 | -0.055 | 0.011 | 0.006 | 0.002 | 0.037 | -0.001 | -0.021
15 | STAM2 (UniProt O75886) | -0.093 | -0.011 | -0.097 | -0.014 | 0.035 | -0.095 | -0.035 | -0.02 | 0.027 | -0.019 | -0.006 | 0.059 | -0.018 | -0.06 | 0.015 | 0.001 | 0.002 | -0.066 | -0.018 | 0.055
16 | TAF9 (UniProt Q16594) | 0.076 | 0.021 | 0.142 | -0.023 | -0.1 | 0.016 | -0.019 | -0.065 | -0.048 | 0.103 | 0.066 | 0.109 | -0.018 | 0.056 | -0.109 | 0.024 | 0.01 | 0.019 | -0.028 | -0.017
